# Compound activity from PubChem BioAssay.
# Shiga toxin inh: A qHTS for Small Molecule Inhibitors of Shiga Toxin. Vero cells, Shiga toxin protein synthesis inhibition reporter. inhibition, % at 38.7 µM. 290,000 compounds, 9.2% hits; in the data active = inhibition mostly above about 28%, no sharp cut-off; inactive = mostly below about 43%; also: 0% is about no effect
# AMA1 RON2 block: qHTS for Inhibitors of AMA1-RON; Towards Development of Antimalarial Drug Lead: Primary Screen. Potency, µM (top dose mostly 58.2 µM), for inactives: at the top dose activity change, negative = inhibition, hits mostly inhibitors. AID 720542, 2013. Plasmodium falciparum AMA1 (3D7) - RON2 peptide interaction. AlphaScreen AMA1-biotinylated RON2 peptide binding. 360,000 compounds, 0.2% hits;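 also: potency is read from the fitted curve at half-maximal effect; 0% = vehicle wells and -100% = peptide control; nearly all actives have a fitted effect of over 45% in size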
#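 AMA1 (3D7) with his tag at 25 nM final met compounds first, then biotinylated RON2 peptide at 25 nM; detection used donor plus acceptor beads, 10 µg/mL apiece, read by AlphaScreen after 30 min at room temperature.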
# SARS PLpro yeast: qHTS of Yeast-based Assay for SARS-CoV PLP | S. cerevisiae expressing SARS-CoV PLpro, growth rescue | Potency, µM (highest dose often 32.9 µM), without a hit: top-dose activity, positive = growth rescue, most hits filed as activators | 330,000 compounds, 0.19% hits; calls by dose curve; also: potency is read from the fitted curve at half-maximal effect; 0% is about no effect; nearly all actives have a fitted effect of over 55% in size
# Pf growth 96h: Primary qHTS for delayed death inhibitors of the malarial parasite plastid, 96 hour incubation; P. falciparum luciferase reporter growth, 96 h; Potency, µM (titrated, usually from 28.7 µM), without a hit: at the top dose activity change, negative = inhibition, most hits filed as inhibitors; 320,000 compounds, 6.9% hits; also: potency is read from the fitted curve at half-maximal effect; % is scaled to controls: 0 for no effect and ±100 for the full control effect
#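 Erythrocytes infected with luciferase-expressing P. falciparum were dispensed at 2% hematocrit and 0.05% parasitemia (final), then incubated with compounds 96 hours at 37 C in 5% CO2. Luminescence after detection reagent addition reported growth.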
# Pf growth 48h: Primary qHTS for delayed death inhibitors of the malarial parasite plastid, 48 hour incubation; Potency, µM (series often up to 28.7 µM), inactives show at the highest dose activity change, negative = inhibition, hits mostly inhibitors; 310,000 compounds, 5.9% hits; AID 504832, 2011; P. falciparum luciferase growth in erythrocytes, 48 h; also: potency is read from the fitted curve at half-maximal effect; % is scaled to controls: 0 for no effect and ±100 for the full control effect
#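 Cell-based growth assay: transgenic P. falciparum expressing firefly luciferase, cultured in red cells within RPMI 1640 containing 0.5% w/v Albumax, 24 mM bicarbonate and gentamycin. A drop in luciferase activity indicates inhibition.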
# Cycloheximide cs: Cycloheximide Counterscreen for Small Molecule Inhibitors of Shiga Toxin | 300,000 compounds, 12% hits | max response, % | cell reporter, cycloheximide protein synthesis inhibition counterscreen; in the data active = max response mostly above about 13%, no sharp cut-off; inactive = mostly below about 14%; also: read at 38.3 µM for the half of the compounds with a filed dose; 0% is about no effect
# * hit, by the source's call; i = inactive; ? = inconclusive; . = no result shown; [ ] = dose if it differs, or a comment. Only some compounds are listed: those with a hit (about 19% of all), similar ones and a draw of the others. Unless noted, calls follow the shape of the dose curve; as a rule, active = well fitted curve in the direction sought with a large enough effect; inconclusive = small, poorly fitted or top-dose-only effect, or another doubt; inactive = no such curve, though single readings can be large; an effect the other way counts as inactive or inconclusive.
SMILES,Shiga toxin inh,AMA1 RON2 block,SARS PLpro yeast,Pf growth 96h,Pf growth 48h,Cycloheximide cs
O=C(CSc1nnnn1-c1ccc2c(c1)OCCO2)OC1CCCCC1,102.4*,17.9%,5.0%,?,17.5%,33.8*
Cc1cccc(N2CCN(C(=O)c3[nH]c(C(F)(F)F)nc3-c3ccccc3)CC2)c1C,.,1.4%,.,.,.,.
CCOc1ccc(NS(=O)(=O)c2ccc(C(=O)N3CCCC(C)C3)cc2)cc1 (stereo not drawn),.,1.9%,-0.4%,?,?,.
O=C(/C=C/c1cccs1)NC(=S)NNC(=O)c1ccccc1O,-9.1,-70.2%,?,18.4%,?,9.4
COc1ccc(NS(=O)(=O)c2ccc3c(c2)CCN3C(=O)CCC(=O)O)cc1OC,64.4*,0.0%,-0.5%,39.1%,-20.3%[0.00184 µM],32.9*
CC1CN(C(=O)Nc2ccc3c(c2)OCCO3)CC(C)O1 (stereo not drawn),7.6,2.7%,1.3%,193.3%,47.4%,17.9
CCOc1ccc(Br)cc1S(=O)(=O)NCc1ccncc1,-7.0,10.2%,-2.9%,13.1µM*,-0.6%,-3.3
CCN(CC)C(=O)Cn1cc(C(=O)C(=O)N(C)C2CCN(C)CC2)c2ccccc21,11.8,12.3%,1.5%,25.1%,59.8%,-2.2
O=C(Nc1ccc(Cl)cc1)c1csc(Cc2ccccc2)n1,75.0*,-1.3%,-2.1%,57.0%,77.4%,36.7*
CC(C)(C)c1ccc(C(=O)NC(=S)N2CCOCC2)cc1,91.8*,123.2%,3.6%,2.62µM*,-79.6%,45.7*
O=C(NCC(c1cccs1)N1CCOCC1)c1cccnc1 (stereo not drawn),-7.3,-9.0%,0.2%,?,?,0.6
CC(=O)N1CCC(N(CCCOC(C)C)C(=O)Nc2ccc(C)c(C)c2)CC1,-13.0,-2.6%,4.9%,?,-16.8%,-2.0
COc1ccc(-c2cc(-c3nnc(-c4ccncc4)o3)c3ccccc3n2)cc1,-7.5,-1.3%,1.2%,9.28µM*,?,-1.5
O=C(N/N=C/c1ccc2c(c1)OCO2)c1cc(-c2ccncc2)nc2ccccc12,16.4,0.0%,-2.0%,?,?,-0.8
Cc1cc2occ(CC(=O)NC3=NCCS3)c2cc1C(C)C,-4.0,45.7%,-7.0%,-12.1%,-27.7%,-9.9
O=C(O/N=C(\c1ccccc1)c1ccccn1)c1cccc2ccccc12,12.2,36.2%,-86.9%,9.28µM*,16.5%,14.2*
COc1cc(-c2nnc(SCC3(c4ccc(Br)cc4)OCCO3)o2)cc(OC)c1OC,-8.2,0.0%,-2.8%,13.1µM*,10.4µM*,-3.7
Cc1ccc(NC(=O)c2cc(N3C(=O)C4CCCCC4C3=O)ccc2N2CCOCC2)cc1 (stereo not drawn),-1.5,-0.8%,0.2%,32.4%,-14.9%,-1.2
Cc1cc(NC(=O)c2ccco2)ccc1-n1cnnn1,112.6*,-6.2%,0.8%,-12.0%,136.8%,45.5*
O=Cc1sc(N2CCOCC2)nc1-c1ccccc1,33.9,.,-0.3%,49.3%[5.75 µM],0.0%,5.8
COC(=O)C(NC(=O)c1ccccc1)=C(C)C,-10.4,6.1%,4.9%,4.15µM*,7.8%,-0.8
Cc1cc2cc(NC(=O)c3ccco3)ccc2[nH]1,137.0*,-10.6%,3.5%,17.0%[5.75 µM],130.6%,61.2*
COC(=O)Cc1ccc(OC2(C)CCN(Cc3ccccc3OC(F)F)C2)cc1 (stereo not drawn),.,-1.3%,.,.,.,.
CCOc1ccc(S(=O)(=O)N2CCCC(C(=O)NCc3ccncc3)C2)cc1 (stereo not drawn),-11.1,-9.6%,2.0%,3.2%,-0.3%,-1.7
Cc1csc(NC(=O)c2cc(C)nc3ccccc23)n1,-6.7,-8.8%,0.1%,0.4%,2.6%,-2.2
SMILES,Shiga toxin inh,AMA1 RON2 block,SARS PLpro yeast,Pf growth 96h,Pf growth 48h,Cycloheximide cs
COc1ccc(CNc2ncc(-c3ccc(Cl)cc3)n2C)c(OC)c1OC,-4.6,?,-1.4%,2.94µM*,-25.8%,-3.4
Cc1cccc(C(=O)NCCC(=O)Nc2ccc(F)c([N+](=O)[O-])c2)c1,-11.7,-0.4%,0.2%,-23.9%,-21.7%,-4.8
C=CCn1c(=S)[nH]c2ccccc2c1=O,-3.9,33.0%,?,?,-8.5%,-0.9
COC(=O)c1ccc(C(=O)NC(=S)Nc2ccc3nc(SC)sc3c2)cc1,11.4,16.9%,20.9%,55.4%,24.5%,10.6*
Cn1c(COc2ccccc2)nnc1SCC(=O)c1cccc([N+](=O)[O-])c1,-8.3,-0.5%,-0.3%,?,?,-1.8
Cc1cccc(OCC(=O)Nc2ccc3c(c2)nc(CN2CCCCC2)n3C)c1,53.2,2.5%,0.3%,-7.5%,-14.4%,29.1*
COCCN(C(=O)CSc1n[nH]c(-c2ccccc2)n1)c1c(N)n(CC(C)C)c(=O)[nH]c1=O,.,0.5%,0.1%,0.7%,2.6%,.
COC(=O)c1sccc1NC(=O)c1ccccc1C(=O)O,.,-14.8%,.,.,.,.
CCOC(=O)C1(Cc2ccc(Cl)cc2)CCN(C(=O)CCc2cnccn2)CC1,14.2,6.4%,0.1%,?,?,-2.3
COC(=O)c1ccc(COC(=O)CNC(=O)c2ccc(OC)cc2)cc1,.,-3.5%,0.6%,.,.,.
O=C(Nc1nncs1)c1cc(S(=O)(=O)N2CCCCC2)ccc1Cl,-7.5,-3.4%,0.4%,11.9%,-5.0%,9.3
O=C(c1cccs1)N1CCCC(N2CCN(c3ccc(F)cc3)CC2)C1 (stereo not drawn),-9.9,-5.4%,-3.9%,85.9%,-8.0%,3.5
O=C(N/N=C/c1ccc2c(c1)OCO2)c1cccnc1,103.5*,5.6%,1.5%,18.1%,26.5%,48.0*
Cc1ccc(CCNC(=O)C2CCC(=O)N2C2CCCC2)cc1 (stereo not drawn),11.8,-3.3%,19.3%,36.1%,0.4%,-1.8
CCOc1cc(C)ccc1OCc1nnc(SCC(=O)c2cccc([N+](=O)[O-])c2)n1C,-10.5,-19.5%,?,11.7µM*,?,1.3
CCC(C)(C)NC(=O)CN(CC1CCCO1)C(=O)CNS(=O)(=O)c1ccccc1 (stereo not drawn),-3.1,5.5%,2.5%,?,7.7%,-8.3
N#C/C(=C\c1cccc(OCC(=O)O)c1)c1nc2ccccc2[nH]1,36.4,27.3%,3.0%,?,-8.2%,24.9*
O=C(NC(C(=O)N/N=C/c1ccncc1)c1n[nH]c(=O)c2ccccc12)c1ccccc1 (stereo not drawn),-0.4,40.3%,2.0%,-20.9%,-10.2%,-1.1
Nc1ccc(N2CCCC2)c(S(=O)(=O)Nc2cccc(C(F)(F)F)c2)c1,.,-15.8%,-1.4%,.,.,.
O=C(O)CCCNC(=O)Cc1ccccc1,-6.7,20.9%,0.6%,7.5%,25.1%,6.4
Cc1ccc(NC(=O)C2C3/C=C\CCCCC32)cc1C (stereo not drawn),129.9,-11.6%,10.6%,33.8%,15.1%,37.1*
COc1cc(OC)c(/C=N/NC(=O)Cn2nc([N+](=O)[O-])cc2C)c(OC)c1,-2.9,16.3%,3.4%,9.9%,7.6%,-2.5
